Reference: PubChem BioAssay
Activity calls are given as the source filed them.

Key:
Albumin (Bos taurus) = Albumin (Bos taurus) (UniProt P02769); test: compounds binding labelled BSA control protein – biochemical, small-molecule microarray, Alexa647 label, 635/667 nm fluorescence, artefact control for SMM control protein annotation, profiling panel (AID 1118); settings: BSA-A647 binding, fluorescence 635 nm, higher = more signal;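 note: score merges 667 nm emission intensity and signal-to-noise per printed compound spot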
[1] = probe aXIP binding to arrayed compounds – biochemical, NeuroSMM set, 635/667 nm fluorescence, primary screen (AID 1119); settings: small-molecule microarray, higher = more signal, called active from +8 up or from −8 down;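 note: probe is the protein aXip251-270 applied at 1 µg/mL to compound-printed slides; binding of probe to printed compounds measured as 667 nm fluorescence plus signal to noise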
[2] = probe aNOTCH3 binding on compound microarray – biochemical, small-molecule microarray, 635/667 nm fluorescence, primary screen (AID 1120); settings: higher = more signal;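 note: probe is a biotin-tagged antibody raised against NOTCH3 rather than NOTCH3 protein; score merges spot fluorescence near 667 nm with spot signal to noise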
[3] = probe aNOTCH2 binding on compound microarray – biochemical, small-molecule microarray, 635/667 nm fluorescence, primary screen (AID 1121); settings: higher = more signal;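 note: score merges feature fluorescence read at 667 nm with its signal to noise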
[4] = molecular target: Carbonic anhydrase 2 (Homo sapiens) (UniProt P00918); test: compounds binding carbonic anhydrase 2 – biochemical, small-molecule microarray, Alexa647-labelled CAII, profiling panel (AID 1122); settings: CAII-A647 binding fluorescence, higher = more signal
[5] = COS7 lysate on small-molecule microarray, probe aHis, 635 nm (AID 1123); settings: COS7 cell lysate, fluorescence, higher = more signal;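 note: z-score combines 667nm fluorescence intensity with signal-to-noise per printed compound spot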
[6] = probe aLAP1 signal on lysate-treated microarray – cell lysate, small-molecule microarray, COS7 lysate, primary screen (AID 1124); settings: probe aLAP1, fluorescence, higher = more signal;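 note: lysate comes from COS7 cells expressing LAP1 and is applied at 0.3 µg/mL; score merges spot fluorescence near 667 nm with signal-to-noise over triplicate slides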
Sam68 (KHDRBS1) = test: compounds binding KHDRBS1 protein – biochemical, small-molecule microarray, 635 nm fluorescence, primary screen (AID 1125); settings: higher = more signal;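 note: score merges 667 nm channel intensity with signal to noise over triplicate slides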
[7] = tested on: Chordin-like protein 2 (CHRDL2); test: compounds binding chordin-like 2 – biochemical, small-molecule microarray, 635 nm fluorescence, primary screen (AID 1126); settings: fluorescence 635 nm, higher = more signal;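 note: printed compound slides probed with Chrdl2 protein at 4 µg/mL for 1 h at 4 C; score merges 667 nm emission intensity with signal to noise over three replicate slides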
[8] = molecular target: Concanavalin-A (Canavalia ensiformis) (UniProt P02866); test: compounds binding concanavalin A lectin – biochemical, small-molecule microarray, Alexa647 label, 635 nm, artefact control for SMM control protein annotation, primary screen (AID 1127); settings: ConA-A647 binding fluorescence, higher = more signal;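 note: z combines 667 nm emission intensity with signal-to-noise across three replicate slides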
[9] = compounds binding Alexa647 anti-His antibody – biochemical, small-molecule microarray, 635 nm fluorescence, artefact control for SMM control protein annotation, primary screen (AID 1128); settings: higher = more signal;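 note: score merges feature fluorescence with signal-to-noise for each printed compound spot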
[10] = tested on: Human papillomavirus type 1a E7 protein (residues 1-88); test: HPV1a E7 small-molecule binders, primary screen, biochemical, small-molecule microarray, residues 1-88, 635 nm (AID 1129); settings: small-molecule microarray binding, fluorescence 635 nm; higher = more signal
[11] = molecular target: Focal adhesion kinase 1 (Homo sapiens) (UniProt Q05397); test: PTK2 protein binding on printed compound slides – biochemical, small-molecule microarray, 635/667 nm fluorescence, BSA, DTT, primary screen (AID 1130); settings: 635 nm fluorescence, higher = more signal;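 note: composite of spot emission at 667 nm and signal to noise over triplicate slides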
[12] = tested on: Fibrinogen (Alexa647-labelled); test: Alexa647-fibrinogen binding to printed small molecules – biochemical, small-molecule microarray, 635/667 nm fluorescence, artefact control for SMM control-protein annotation, profiling panel (AID 1131); settings: fibrinogen-A647 binding fluorescence, higher = more signal;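 note: z-score merges 667 nm fluorescence with per-spot signal-to-noise over triplicate slides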
[13] = molecular target: Follistatin (Homo sapiens) (UniProt P19883); test: FST protein binding to printed compounds – biochemical, small-molecule microarray, 635/667 nm fluorescence, primary screen (AID 1132); settings: 635 nm fluorescence, higher = more signal
[14] = molecular target: Fibroblast growth factor 2 (Homo sapiens) (UniProt P09038); test: basic fibroblast growth factor binding to printed compounds – biochemical, small-molecule microarray, 635/667 nm fluorescence, primary screen (AID 1133); settings: FGF2, fluorescence 635/667, higher = more signal
[15] = JC-1 mitochondrial potential readout, lung cancer cells – cell-based, A549, JC-1 fluorescence, basal, 24 h, 100 nL, profiling panel (AID 1138); settings: higher = more signal;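 note: A549 lung adenocarcinoma cells under basal conditions with no added stimulus; test concentration not given here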
Lefty1 = Lefty1 protein binding to printed compounds – biochemical, small-molecule microarray, 635/667 nm fluorescence, primary screen (AID 1139); settings: fluorescence 635/667, higher = more signal
[16] = tested on: wheat germ agglutinin (Triticum aestivum), Alexa647-labelled; test: Alexa647-WGA lectin binding to printed small molecules – biochemical, small-molecule microarray, 635/667 nm fluorescence, artefact control for SMM control-protein annotation, profiling panel (AID 1140); settings: WGA-A647 binding, 635 nm fluorescence, higher = more signal;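 note: score merges 667 nm feature emission with signal to noise over triplicate slides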
[17] = molecular target: Luciferin 4-monooxygenase (Photinus pyralis) (UniProt P08659); test: inhibition of purified Photinus pyralis luciferase – biochemical, luminescence, purified enzyme, 2006 set, primary screen (AID 1141); settings: purified firefly luciferase, SteadyGlo luminescence, 30 min; higher = more signal, called active from +8 up or from −8 down;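 note: cell-free assay with purified firefly luciferase at 100 ng per well in PBS; test concentration not given here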
Luciferin 4-monooxygenase (Photinus pyralis), sequence (P08659 whole entry, looked up): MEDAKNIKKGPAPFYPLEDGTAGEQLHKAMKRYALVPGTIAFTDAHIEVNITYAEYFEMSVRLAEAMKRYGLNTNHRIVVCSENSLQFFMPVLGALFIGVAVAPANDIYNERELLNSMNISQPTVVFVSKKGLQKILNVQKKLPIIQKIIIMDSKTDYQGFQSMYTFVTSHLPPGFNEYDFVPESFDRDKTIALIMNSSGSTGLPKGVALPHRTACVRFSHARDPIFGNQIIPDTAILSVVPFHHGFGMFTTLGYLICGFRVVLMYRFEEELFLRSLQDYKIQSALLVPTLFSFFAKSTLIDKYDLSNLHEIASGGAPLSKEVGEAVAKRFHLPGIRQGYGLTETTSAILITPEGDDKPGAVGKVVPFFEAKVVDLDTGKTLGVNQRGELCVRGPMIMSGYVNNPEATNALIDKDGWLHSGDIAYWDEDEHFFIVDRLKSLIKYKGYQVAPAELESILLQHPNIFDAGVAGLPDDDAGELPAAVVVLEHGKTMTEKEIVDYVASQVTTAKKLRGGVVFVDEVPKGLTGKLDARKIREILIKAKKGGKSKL

Focal adhesion kinase 1 (Homo sapiens), sequence (Q05397 whole entry, looked up): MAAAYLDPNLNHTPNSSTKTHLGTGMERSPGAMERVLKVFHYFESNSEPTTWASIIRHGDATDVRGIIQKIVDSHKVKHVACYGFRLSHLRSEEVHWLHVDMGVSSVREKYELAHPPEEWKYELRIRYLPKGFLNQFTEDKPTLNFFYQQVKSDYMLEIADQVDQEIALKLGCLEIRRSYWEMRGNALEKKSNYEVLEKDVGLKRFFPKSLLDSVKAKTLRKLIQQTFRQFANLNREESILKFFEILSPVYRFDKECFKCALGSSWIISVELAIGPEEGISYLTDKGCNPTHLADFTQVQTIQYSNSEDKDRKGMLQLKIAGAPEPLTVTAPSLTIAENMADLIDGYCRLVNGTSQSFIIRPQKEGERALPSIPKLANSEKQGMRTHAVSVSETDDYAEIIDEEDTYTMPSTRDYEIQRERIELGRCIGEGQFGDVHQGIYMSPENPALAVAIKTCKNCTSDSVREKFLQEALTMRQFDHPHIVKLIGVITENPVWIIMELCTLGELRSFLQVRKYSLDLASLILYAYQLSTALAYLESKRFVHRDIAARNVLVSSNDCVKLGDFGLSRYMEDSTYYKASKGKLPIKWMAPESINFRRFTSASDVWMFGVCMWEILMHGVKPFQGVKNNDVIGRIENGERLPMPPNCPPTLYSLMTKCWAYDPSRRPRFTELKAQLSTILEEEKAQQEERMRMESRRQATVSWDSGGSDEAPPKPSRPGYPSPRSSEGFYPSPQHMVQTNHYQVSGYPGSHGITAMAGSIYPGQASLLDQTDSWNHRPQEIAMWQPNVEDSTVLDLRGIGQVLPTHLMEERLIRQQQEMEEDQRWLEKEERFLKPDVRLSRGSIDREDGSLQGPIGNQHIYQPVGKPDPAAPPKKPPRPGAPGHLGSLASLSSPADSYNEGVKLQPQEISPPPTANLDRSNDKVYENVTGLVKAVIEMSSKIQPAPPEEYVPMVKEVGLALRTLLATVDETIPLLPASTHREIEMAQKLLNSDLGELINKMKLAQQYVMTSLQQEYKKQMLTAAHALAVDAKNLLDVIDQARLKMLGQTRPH
Concanavalin-A (Canavalia ensiformis), sequence (P02866 whole entry, looked up): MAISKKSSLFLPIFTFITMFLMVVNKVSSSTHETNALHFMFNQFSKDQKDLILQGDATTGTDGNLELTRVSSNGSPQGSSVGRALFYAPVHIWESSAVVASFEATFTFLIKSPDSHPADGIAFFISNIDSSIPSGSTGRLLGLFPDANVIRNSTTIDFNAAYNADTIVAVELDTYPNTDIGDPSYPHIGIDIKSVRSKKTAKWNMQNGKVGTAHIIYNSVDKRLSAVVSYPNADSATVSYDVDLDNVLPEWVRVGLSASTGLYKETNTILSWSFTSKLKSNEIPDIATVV
Fibroblast growth factor 2 (Homo sapiens), sequence (P09038 whole entry, looked up): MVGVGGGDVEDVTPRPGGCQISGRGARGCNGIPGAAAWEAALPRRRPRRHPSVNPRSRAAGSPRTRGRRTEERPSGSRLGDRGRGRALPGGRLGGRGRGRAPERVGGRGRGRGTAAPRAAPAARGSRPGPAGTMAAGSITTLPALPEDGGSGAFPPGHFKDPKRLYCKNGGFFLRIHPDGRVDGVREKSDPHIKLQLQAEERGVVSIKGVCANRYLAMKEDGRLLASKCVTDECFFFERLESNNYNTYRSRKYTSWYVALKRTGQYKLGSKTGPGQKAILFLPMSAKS
Albumin (Bos taurus), sequence (P02769 whole entry, looked up): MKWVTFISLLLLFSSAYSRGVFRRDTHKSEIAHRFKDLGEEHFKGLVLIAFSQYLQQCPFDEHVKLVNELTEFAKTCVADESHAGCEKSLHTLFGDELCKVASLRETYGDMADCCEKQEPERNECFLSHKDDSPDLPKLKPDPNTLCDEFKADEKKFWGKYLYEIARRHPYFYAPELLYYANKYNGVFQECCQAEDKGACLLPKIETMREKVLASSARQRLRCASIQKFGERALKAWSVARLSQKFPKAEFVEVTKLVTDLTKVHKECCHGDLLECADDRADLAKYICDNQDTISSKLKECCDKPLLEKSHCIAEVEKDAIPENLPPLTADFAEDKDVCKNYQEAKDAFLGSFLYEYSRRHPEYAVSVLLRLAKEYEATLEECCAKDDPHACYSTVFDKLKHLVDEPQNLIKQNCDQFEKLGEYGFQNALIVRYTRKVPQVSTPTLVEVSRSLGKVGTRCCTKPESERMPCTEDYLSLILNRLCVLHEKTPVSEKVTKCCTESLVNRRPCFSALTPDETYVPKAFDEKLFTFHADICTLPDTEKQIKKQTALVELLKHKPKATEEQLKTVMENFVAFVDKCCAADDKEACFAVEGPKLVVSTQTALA
Follistatin (Homo sapiens), sequence (P19883 whole entry, looked up): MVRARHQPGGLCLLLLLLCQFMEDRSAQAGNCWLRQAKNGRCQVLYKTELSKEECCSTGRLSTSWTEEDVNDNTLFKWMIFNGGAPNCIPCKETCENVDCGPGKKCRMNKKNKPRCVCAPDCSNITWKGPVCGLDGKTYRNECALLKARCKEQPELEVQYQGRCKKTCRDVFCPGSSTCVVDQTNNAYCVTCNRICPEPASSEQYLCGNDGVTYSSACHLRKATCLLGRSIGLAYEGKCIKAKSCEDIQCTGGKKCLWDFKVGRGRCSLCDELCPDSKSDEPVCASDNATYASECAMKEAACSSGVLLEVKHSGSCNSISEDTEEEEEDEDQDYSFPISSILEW

SMILES	composite z-score (Albumin (Bos taurus))	composite Z-score [1]	composite z-score [2]	composite z-score [3]	composite z-score [4]	composite z-score [5]	composite z-score [6]	composite z-score (Sam68 (KHDRBS1))	composite z-score [7]	composite z-score [8]	composite z-score [9]	composite z-score [10]	composite z-score [11]	composite z-score [12]	composite z-score [13]	composite z-score [14]	z-score [15]	composite z-score (Lefty1)	composite z-score [16]	z-score [17]
COCCOC(=O)N1C(=O)[C@@]2(c3cc(C#CC4=CCCCC4)ccc31)[C@H](c1ccccc1OCCO)N1[C@H](c3ccccc3)[C@H](c3ccccc3)OC(=O)[C@H]1[C@@H]2C(=O)N1CCc2cc(OC)c(OC)cc2C1	-0.157	0.0781 (inactive)	-0.406	-0.255	0.426	0.641	0.379	1.3	0.774	0.856	0.891	1.2	0.204	0.764	1.28	0.917	-0.682	0.555	0.441	-1.97 (inactive)
COC(=O)[C@@]1(Cc2ccc(OC)cc2)[C@H]2c3cc(C(=O)N(C)C)n(Cc4ccccc4)c3C[C@H]2CN1C(=O)c1ccccc1	0.864	-0.96 (inactive)	0.0372	-0.0505	0.366	1.86	0.421	0.92	-0.393	0.435	3.25	1.14	0.649	-0.228	-0.0192	-0.825	2.63	-0.244	0.578	0.84 (inactive)
COC(=O)[C@@]1(Cc2ccc(F)cc2)[C@H]2c3cc(C(=O)N4CCCC4)n(CCc4c[nH]c5ccc(OC)cc45)c3C[C@H]2CN1C(=O)c1ccccc1	0.871	0.298 (inactive)	1.43	0.849	0.313	2.33	-0.143	0.929	-0.0865	1.09	2.4	1.22	2.48	0.845	0.685	0.6	-1.17	0.385	0.977	1.64 (inactive)
C=C[C@@H](COC(C)=O)NS(=O)(=O)c1ccc(Br)cc1	-0.0541	0.486 (inactive)	-0.0728	-0.0859	0.28	0.151	-0.0973	0.597	0.0699	0.205	0.188	0.374	0.0776	0.156	0.635	0.617	-0.367	0.283	0.428	-0.823 (inactive)
C=C(CCCC)C(=O)CC[C@@H](OC(=O)c1ccccc1-c1ccccc1C(=O)O)c1cccc(OCCO)c1	-0.658	-0.263 (inactive)	-0.15	-0.154	0.728	0.361	0.742	0.986	1.22	-0.5	-0.0724	0.53	0.113	0.834	1.43	1.56	0.317	1.68	-0.0168	-2.33 (inactive)
COc1ccc([Si](C)(C)[C@@H]2[C@@H](CCO)O[C@]3(C(=O)N(Cc4cccc(N5C(=O)c6cccc7cccc5c67)c4)c4ccccc43)[C@H]2C)cc1	0.219	-0.139 (inactive)	-0.0947	-0.101	0.428	1.17	-0.179	0.262	-0.512	0.48	1.06	0.848	-0.123	0.136	0.004	-0.0148	-0.43	0.626	0.0034	-0.508 (inactive)
CCCCN1CC=CC23O[C@@H]4/C=C\CCC(C)OC(=O)C4[C@H]2C(=O)N(CCCCCCO)[C@@H]3C1=O (stereo not given in full)	0.5	-0.59 (inactive)	-0.307	-0.228	0.86	0.177	0.54	-0.168	-0.361	-0.34	0.539	0.0554	-0.266	-1.22	-0.454	-0.668	0.376	-0.74	-0.465	-0.393 (inactive)
C=C(COC)/C(=C/C[C@@H](OC(=O)c1ccncc1)c1cccc(OCCO)c1)c1cnc2ccccc2c1	0.716	0.161 (inactive)	0.43	0.0815	1.01	1.91	0.919	1.31	1.44	1.24	2.26	1.17	0.191	0.922	1.48	1.68	0.746	1.64	1.55	-1.68 (inactive)
COc1cc2c(cc1OC)CN(C(=O)[C@H]1[C@@H]3C(=O)O[C@@H](c4ccccc4)[C@@H](c4ccccc4)N3[C@@H](c3ccc(OCCO)cc3)[C@]13C(=O)Nc1ccc(C#CCCO)cc13)CC2	0.592	0.524 (inactive)	0.0418	0.0292	0.434	2.2	1.25	1.29	0.0602	1.11	1.43	1.22	0.541	0.939	1.35	0.742	-0.96	1.14	1.01	0.268 (inactive)
[N-]=[N+]=Nc1ccccc1C[C@]1(C(=O)NCc2ccccc2)N=C(c2ccc(OCCCO)cc2)O[C@H]1c1ccccc1	0.989	0.0068 (inactive)	0.285	0.0443	0.714	2.93	0.373	1.29	-0.755	1.07	1.93	1.24	0.0541	0.998	1.13	0.0124	0.482	0.0213	1.12	-1.34 (inactive)
